Only some compounds are listed: those with a hit (about 1.2% of all), similar ones and a draw of the others.
PI4K2A block = qHTS for small molecular inhibitors of PI4K2A. Phosphatidylinositol 4-kinase type 2-alpha (Homo sapiens), Q9BTU6. purified PI4K2A, ADP-Glo luminescence, 1 h; hits give low values. activity change, negative = inhibition, % at 76.9 µM. 420,000 compounds, 0.13% hits. AID 1346378, 2018; in the data active = activity change below about -50%; inconclusive = mostly about -30% to -49%
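PI4K2A activity was measured by ADP-Glo luminescence: enzyme (4 ug/mL stock) and phosphatidylinositol (1.2 mM stock) in Tris pH 7.5/MgCl2/EGTA/Triton X-100 buffer were reacted with ATP (300 microM stock) for one hour at ambient temperature.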
Pin1 inhibitor = qHTS Assay to Find Inhibitors of Pin1 | AID 504891, 2011 | Potency, µM (highest dose often 115 µM), hits mostly inhibitors | Pin1 FP peptide displacement, HiFluor488, 10 min | 390,000 compounds, 0.009% hits; active = well fitted inhibition curve with a large enough effect in the polarisation, with a control signal flat, not every such curve was filed as active; inconclusive = small, poorly fitted or top-dose-only effect, or effect the other way, or a change in a side signal; inactive = no such curve, though single readings can be large or run the other way; the % refers to the polarisation
Target sequence (Q13526 whole entry, looked up): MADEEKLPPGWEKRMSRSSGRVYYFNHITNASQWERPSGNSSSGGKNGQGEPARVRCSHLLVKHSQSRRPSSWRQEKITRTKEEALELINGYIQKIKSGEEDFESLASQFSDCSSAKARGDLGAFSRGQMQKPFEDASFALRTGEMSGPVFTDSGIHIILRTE
PI5P4Ka inh = qHTS for Inhibitors of phosphatidylinositol 5-phosphate 4-kinase (PI5P4K); Phosphatidylinositol 5-phosphate 4-kinase type-2 alpha (Homo sapiens), P48426; PI5P4Kalpha enzyme, ADP-Glo luminescence, 60 min; hits give low values; max response, %; 330,000 compounds, 1.2% hits; active = max response of -50% or lower; inconclusive = between -30% and -50%; inactive = -30% or higher; also: value at the top dose of about 77 µM
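ADP-Glo luminescence end-point read after a 60 min room-temperature kinase reaction of PI5P4Kalpha plus substrate, initiated with ATP at 5 microM final. Buffer: 0.038 M HEPES pH 7.4, EGTA, 0.1% CHAPS, 5% DMSO.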
GoLoco inh red = qHTS Assay for Inhibitors of RGS12 GoLoco Motif Activity (Red Fluorophore) | Guanine nucleotide-binding protein G(i) subunit alpha-1 (Homo sapiens), P63096 | Gai1:RGS12 GoLoco peptide FP, rhodamine, 10 min | Potency, µM (highest dose often 61.6 µM), usual class: inhibitors | 230,000 compounds, 0.44% hits | AID 880, 2007; active = well fitted inhibition curve with a large enough effect, not every such curve was filed as active; inactive = no such curve, though single readings can be large or run the other way; also: nearly all actives have a fitted effect of over 30% in size
GCN5L2 inh = qHTS Assay for Inhibitors of GCN5L2; Potency, µM (doses to about 58.9 µM), usual class: inhibitors; 390,000 compounds, 0.21% hits; Histone acetyltransferase KAT2A (Homo sapiens), Q92830; GCN5L2 HAT assay, ThioGlo1 CoA-SH fluorescence; AID 504327, 2011
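Compounds, pin-transferred from DMSO stocks, meet 20nM GCN5L2 for 15 min before the reaction begins with H3(1-25) peptide (75uM) and acetyl-CoA (70uM). Thiol-reactive ThioGlo1 reports CoA release over 20 min at room temperature.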
PGK inhibitor = qHTS Assay to Find Inhibitors of Phosphoglycerate Kinase; PGK/GAPDH coupled, Kinase-Glo luminescence, 60 min; Potency, µM (doses to about 57.5 µM), usual class: inhibitors; 380,000 compounds, 0.043% hits; also: nearly all actives have a fitted effect of over 60% in size
Target sequence (P07378 whole entry, looked up): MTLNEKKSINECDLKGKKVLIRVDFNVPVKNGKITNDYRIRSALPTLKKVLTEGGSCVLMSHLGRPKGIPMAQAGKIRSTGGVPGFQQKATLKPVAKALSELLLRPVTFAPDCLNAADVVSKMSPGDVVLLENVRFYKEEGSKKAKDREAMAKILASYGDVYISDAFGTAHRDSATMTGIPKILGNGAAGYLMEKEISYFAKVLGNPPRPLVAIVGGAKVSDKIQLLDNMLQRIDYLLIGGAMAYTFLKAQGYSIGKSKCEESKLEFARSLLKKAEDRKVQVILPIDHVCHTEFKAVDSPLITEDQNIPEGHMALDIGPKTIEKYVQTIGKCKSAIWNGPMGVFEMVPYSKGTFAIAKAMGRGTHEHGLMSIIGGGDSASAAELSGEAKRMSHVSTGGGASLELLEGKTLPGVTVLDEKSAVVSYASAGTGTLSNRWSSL
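Luminescent ATP detection (Kinase-Glo Plus) follows a 60-minute room-temperature incubation, with wells lacking PGK as controls. Buffer: 100 mM TEA (pH 7.6), 5 mM MgCl2, 0.01% Tween-20. Coupling enzyme GAPDH (100 nM final) supplies unstable 1,3-BPG in-well.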
Numbers stand for hits; – = inactive; ? = inconclusive; · = no result shown. Unless noted, calls follow the shape of the dose curve; as a rule, active = well fitted curve in the direction sought with a large enough effect; inconclusive = small, poorly fitted or top-dose-only effect, or another doubt; inactive = no such curve, though single readings can be large; an effect the other way counts as inactive or inconclusive.

SMILES	PI4K2A block	Pin1 inhibitor	PI5P4Ka inh	GoLoco inh red	GCN5L2 inh	PGK inhibitor
Cc1ccc(NC(=O)C2C3CCC(O3)C2C(=O)O)cc1C (stereo unspecified)	–	–	–	·	–	–
CCCCCn1c(CCNC(=O)c2cccc(C)c2)nc2ccccc21	–	?	·	·	–	–
O=c1cc(-c2ccccc2)oc2cc(O)c(O)cc12	·	·	·	–	–	·
Nc1c(S(=O)(=O)O)cc(NC(=O)c2ccccc2)c2c1C(=O)c1ccccc1C2=O	–	·	-77	·	–	·
COc1ccc(C(=O)N2CCCC(CNC(=O)c3ccc(F)cc3)C2)cc1OC (stereo unspecified)	–	–	–	·	–	–
O=C(CN1C(=O)S/C(=C\c2cccs2)C1=O)Nc1ccc(C(=O)O)c(O)c1	–	–	?	·	–	–
O=C(O)c1ccccc1C1=Nc2ccc(O)cc2Oc2cc(O)ccc21	–	·	?	25.1µM	–	–
Oc1c(Br)cc(Br)cc1C=Nc1ccc2[nH]ncc2c1	–	?	-51.3	–	–	–
Cc1ccc(NS(=O)(=O)c2ccc(-c3ccc(=O)[nH]n3)o2)cc1Cl	–	–	–	·	–	–
O=[N+]([O-])c1cc(S(=O)(=O)N2CCCC2)ccc1N/N=C1/CCCc2ccccc21	–	–	–	–	–	–
COc1ccc(NS(=O)(=O)c2cccc(C(=O)NNC(=O)c3cccn3C)c2)cc1	–	?	-75	·	–	–
CCOc1ccccc1NC(=O)C1=C(C)NC(=S)NC1c1cccs1 (stereo unspecified)	–	–	–	–	–	–
COc1ccc(OC)c(N2CC(O)(c3cccs3)[N+]3=C2SCCC3)c1 (stereo unspecified)	–	–	–	–	–	–
COc1ccc(-c2cc(C(=O)NCCN3CCOCC3)c3ccccc3n2)cc1	–	–	–	–	–	–
Nc1ccc2nc(-c3ccccc3)sc2c1	-54.9	–	–	–	·	?
CCn1c(C)nc2cc(C(=O)N/N=C/c3ccc(O)c(O)c3O)ccc21	–	?	-74	–	?	–
Cc1cccc2sc(N(Cc3cccnc3)C(=O)CCOc3ccccc3)nc12	-59	–	·	·	–	–
CC1(C(=O)N2CCN(C(=O)c3ccco3)CC2)CC1(Br)Br (stereo unspecified)	–	–	–	·	6.3µM	–
COc1ccc2nc(NC(=O)c3ccoc3C)sc2c1	-85	–	·	–	–	?
Cc1ccccc1Nc1cc(C(=O)NCCc2ccc(Cl)cc2)c2ccccc2n1	–	–	·	·	–	–
O=[N+]([O-])c1ccccc1/C=C/c1ccc2ccccc2n1	–	–	–	·	–	–
COCCNc1nc2c(c(=O)n(C)c(=O)n2C)n1CCCc1ccccc1	–	·	–	·	·	–
Cc1ccc(S(=O)(=O)Oc2ccc(/C=C3\C(=N)N4N=C(S(C)(=O)=O)SC4=NC3=O)cc2)cc1	–	?	-57	·	?	–
O=C(CN1C(=O)S/C(=C\C=C\c2ccccc2)C1=O)Nc1ccccc1C(=O)O	–	–	-67	–	–	–
CCc1[nH]c(=S)c(C#N)c2c1CCCC2	–	–	-52	–	–	–
SMILES	PI4K2A block	Pin1 inhibitor	PI5P4Ka inh	GoLoco inh red	GCN5L2 inh	PGK inhibitor
Cc1ccc(Cn2ccc(NC(=O)c3cc(-c4cccs4)on3)n2)cc1	–	–	·	–	–	–
Cc1cc(C)c2c(c1)NC(C(=O)O)C1CC=CC21 (stereo unspecified)	–	?	-79	·	28µM	?
COc1ccc(C)cc1Nc1n[n+](-c2ccccc2)c(-c2c(OC)ccc3ccccc23)s1	–	–	-54	·	–	–
O=C(Nc1cccc(C(F)(F)F)c1)Nc1cc(Cl)ccc1C(=O)O	·	·	·	·	22µM	·
COc1ccc(CN2CCN(Cc3cc4ccccc4o3)CC2CCO)cc1C (stereo unspecified)	–	–	–	·	–	–
CN1C(=O)C(Cl)(Cl)C(=O)c2ccccc21	–	–	-89	–	–	–
Cc1cccc(OCc2nnc(SC(C)C(=O)O)n2-c2ccccc2)c1 (stereo unspecified)	–	–	-53	·	–	–
CCOC(=O)C1=CC(OC(CC)CC)C(NC(C)=O)C(N)C1 (stereo unspecified)	·	·	·	32µM	–	·
COc1ccccc1N(Cc1ccccc1)S(=O)(=O)c1cccc(C(=O)NCC2CCCO2)c1 (stereo unspecified)	–	–	–	·	–	–
COc1ccc(C)cc1NC(=O)COC(=O)Cc1ccc(-c2ccccc2)cc1	–	–	–	·	–	–
Cc1cccc(Cc2cnc(N3C(=N)SC(c4ccccc4)C3=O)s2)c1 (stereo unspecified)	–	–	-55	–	–	–
CCC1CCCCN1C(=O)CN1C(=O)CSC1=O (stereo unspecified)	–	–	–	–	–	–
O=C(c1ccco1)N1CCN(C(=O)N2CCCCC2)CC1	–	–	–	–	–	–
C=CCn1c(=O)[nH]c2cc(C(=O)N3CCN(c4cccc(Cl)c4)CC3)ccc2c1=O	–	?	-53	–	–	–
COc1cc(/C=N/N2C(=O)CSC2=S)cc(Br)c1O	–	?	-74.9	–	–	?
Nc1nc(-c2ccccc2)c(CCCOc2ccc(NC(=O)CBr)cc2)c(=O)[nH]1	–	–	-59	·	·	–
Cc1ccc(C(=O)NNC(=O)CCC(=O)NCc2ccccc2)cc1Br	–	–	–	·	–	–
Cc1cccc(-n2c(C)cc(/C=C3\C(=N)N4N=C(CC(C)C)SC4=NC3=O)c2C)c1	–	–	–	–	–	–
CN(CC(=O)Nc1ccc(OC(F)(F)F)cc1)S(=O)(=O)c1ccc2c(c1)CCC(=O)N2	–	–	·	·	–	–
O=C(O)c1cc(-c2ccc(/C=C3\NC(=O)N(c4ccc(Cl)cc4)C3=O)o2)ccc1Cl	–	?	?	–	–	32µM
Cc1cccc(-c2nnn3c2nc(NCc2ccc4c(c2)OCO4)c2ccccc23)c1	-53	–	·	·	–	–
Cc1nc(NC(=O)/C=C/c2ccco2)sc1C	–	–	?	–	–	–
CCOc1ccc(S(=O)(=O)Nc2ccc(C(=O)N/N=C/c3c(C)nn(-c4ccccc4)c3N3CCCC3)cc2)cc1	–	–	-74	–	–	–
Cc1cccc(NC(=O)CN2C(=O)S/C(=C\c3ccc(-c4cccc(C(=O)O)c4C)o3)C2=O)c1	–	?	–	–	–	–
COC(=O)C1=C(C)N(CCCC(=O)O)C(=O)NC1c1ccc(-c2ccccc2)cc1 (stereo unspecified)	–	–	-74.7	–	–	–
O=C(/C=C\c1ccc(O)c(O)c1)O[C@@H](Cc1ccc(O)c(O)c1)C(=O)O	·	·	·	10µM	–	·
